Reference: PubChem BioAssay AID1159580 (chemical genetic matrix, 2015)
About 2,000 (36%) of roughly 5,500 compounds were called active. Not shown: some 18% with an inconclusive outcome. Rule as the data show it: active = normalized growth mostly below about 0.91 (no sharp cut-off); inconclusive = no clear call, values can overlap the other calls; inactive = mostly above about 0.92. This is one part of the list.

Assay: chemical genetic growth profiling, strain panel (AID 1159580);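 also: tested at 20 µM; growth read once vehicle control cultures reached saturation at 30 °C; 1 = growth at the plate median or of vehicle wells; lower values mean less growth of the strain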
Settings: growth OD
[1] = S. cerevisiae deletion strains, locus YBR021W, strain FUR4, active compounds read low
[2] = S. cerevisiae deletion strains, locus YBR229C, strain ROT2, active compounds read low
[3] = S. cerevisiae deletion strains, locus YCL029C, strain bik1, active compounds read low
[4] = S. cerevisiae deletion strains, locus YDL035C, strain GPR1, active compounds read low
[5] = S. cerevisiae deletion strains, locus YDL074C, strain BRE1, active compounds read low
[6] = S. cerevisiae deletion strains, locus YDL101C, strain DUN1, active compounds read low
[7] = S. cerevisiae deletion strains, locus YDL185W, strain tfp1, active compounds read low
[8] = S. cerevisiae deletion strains, locus YDL192W, strain arf1, active compounds read low
[9] = S. cerevisiae deletion strains, locus YDR101C, strain arx1, active compounds read low
[10] = S. cerevisiae deletion strains, locus YDR162C, strain NBP2, active compounds read low
[11] = S. cerevisiae deletion strains, locus YDR318W, strain mcm21, active compounds read low
[12] = S. cerevisiae deletion strains, locus YDR388W, active compounds read low
[13] = S. cerevisiae deletion strains, locus YDR502C, strain sam2, active compounds read low
[14] = S. cerevisiae deletion strains, locus YER110C, active compounds read low
[15] = S. cerevisiae deletion strains, locus YER155C, strain BEM2, active compounds read low
[16] = S. cerevisiae deletion strains, locus YER167W, strain BCK2, active compounds read low
[17] = S. cerevisiae deletion strains, locus YGL078C, strain dbp3, active compounds read low
[18] = S. cerevisiae deletion strains, locus YGL086W, strain mad1, active compounds read low
[19] = S. cerevisiae deletion strains, locus YGL248W, strain PDE1, active compounds read low
[20] = S. cerevisiae deletion strains, locus YGR078C, strain PAC10, active compounds read low
[21] = S. cerevisiae deletion strains, locus YGR135W, strain pre9, active compounds read low
[22] = S. cerevisiae deletion strains, locus YGR252W, strain gcn5, active compounds read low
[23] = S. cerevisiae deletion strains, locus YHR030C, strain SLT2, active compounds read low
[24] = S. cerevisiae deletion strains, locus YHR079C, strain IRE1 (second series), active compounds read low
[25] = S. cerevisiae deletion strains, locus YHR094C, strain hxt1, active compounds read low
[26] = S. cerevisiae deletion strains, locus YHR129C, strain ARP1, active compounds read low
[27] = S. cerevisiae deletion strains, locus YHR200W, strain rpn10, active compounds read low
[28] = S. cerevisiae deletion strains, locus YIL066C, strain RNR3, active compounds read low
[29] = S. cerevisiae deletion strains, locus YIL073C, strain SPO22, active compounds read low
[30] = S. cerevisiae deletion strains, locus YIL125W, strain kgd1, active compounds read low
[31] = S. cerevisiae deletion strains, locus YIR030C, strain dcg1, active compounds read low
[32] = S. cerevisiae deletion strains, locus YJL095W, strain BCK1, active compounds read low
[33] = S. cerevisiae deletion strains, locus YJL134W, strain LCB3, active compounds read low
[34] = S. cerevisiae deletion strains, locus YJL168C, strain set2, active compounds read low
[35] = S. cerevisiae deletion strains, locus YJL187C, strain SWE1 (second series), active compounds read low
[36] = S. cerevisiae deletion strains, locus YJR043C, strain POL32, active compounds read low
[37] = S. cerevisiae deletion strains, locus YKL009W, strain mrt4, active compounds read low
[38] = S. cerevisiae deletion strains, locus YKL068W, active compounds read low
[39] = S. cerevisiae deletion strains, locus YKL085W, strain MDH1 (second series), active compounds read low
[40] = S. cerevisiae deletion strains, locus YKL085W, strain MDH1, active compounds read low
[41] = S. cerevisiae deletion strains, locus YKR001C, strain vps1, active compounds read low
[42] = S. cerevisiae deletion strains, locus YLR039C, strain RIC1, active compounds read low
[43] = S. cerevisiae deletion strains, locus YLR058C, strain SHM2, active compounds read low
[44] = S. cerevisiae deletion strains, locus YLR102C, strain apc9, active compounds read low
[45] = S. cerevisiae deletion strains, locus YLR268W, strain sec22, active compounds read low
[46] = S. cerevisiae deletion strains, locus YLR371W, strain rom2, active compounds read low
[47] = S. cerevisiae deletion strains, locus YLR418C, strain cdc73, active compounds read low
[48] = S. cerevisiae deletion strains, locus YML016C, strain PPZ1, active compounds read low
[49] = S. cerevisiae deletion strains, locus YML032C, strain rad52, active compounds read low
[50] = S. cerevisiae deletion strains, locus YML124C, strain tub3, active compounds read low
[51] = S. cerevisiae deletion strains, locus YMR078C, strain ctf18, active compounds read low
[52] = S. cerevisiae deletion strains, locus YMR223W, strain ubp8, active compounds read low
[53] = S. cerevisiae deletion strains, locus YMR307W, strain GAS1, active compounds read low
[54] = S. cerevisiae deletion strains, locus YNL067W, strain RPL9B, active compounds read low
[55] = S. cerevisiae deletion strains, locus YNL233W, strain BNI4, active compounds read low
[56] = S. cerevisiae deletion strains, locus YNL250W, strain rad50, active compounds read low
[57] = S. cerevisiae deletion strains, locus YNL271C, strain bni1, active compounds read low
[58] = S. cerevisiae deletion strains, locus YNL298W, strain CLA4, active compounds read low
[59] = S. cerevisiae deletion strains, locus YNL307C, strain MCK1, active compounds read low
[60] = S. cerevisiae deletion strains, locus YNR052C, strain pop2, active compounds read low
[61] = S. cerevisiae deletion strains, locus YOL012C, strain htz1
[62] = S. cerevisiae deletion strains, locus YOL147C, strain pex11, active compounds read low
[63] = S. cerevisiae deletion strains, locus YOR061W, strain CKA2, active compounds read low
[64] = S. cerevisiae deletion strains, locus YOR069W, strain VPS5, active compounds read low
[65] = S. cerevisiae deletion strains, locus YOR136W, strain idh2, active compounds read low
[66] = S. cerevisiae deletion strains, locus YOR144C, strain elg1, active compounds read low
[67] = S. cerevisiae deletion strains, locus YOR184W, strain ser1, active compounds read low
[68] = S. cerevisiae deletion strains, locus YOR316C, strain cot1, active compounds read low
[69] = S. cerevisiae deletion strains, locus YPL241C, strain CIN2, active compounds read low
[70] = S. cerevisiae deletion strains, locus YPR119W, strain clb2, active compounds read low
[71] = S. cerevisiae deletion strains, locus YPR141C, strain kar3, active compounds read low
[72] = S. cerevisiae deletion strains, locus YPR163C, strain tif3, active compounds read low
[73] = S. cerevisiae deletion strains, locus YPR167C, strain met16, active compounds read low
[74] = S. cerevisiae deletion strains, strain wtn01, active compounds read low

Measured: normalized growth

COc1ccc(CC2c3cc(OC)c(OC)cc3CCN2C)cc1OC (stereo not given)
inactive: S. cerevisiae deletion strains, locus YAL013W, strain DEP1, active compounds read low 0.984 | [1] 1.05 | [2] 0.969 | [3] 0.988 | [4] 0.997 | [5] 0.964 | [6] 0.961 | S. cerevisiae deletion strains, locus YDL134C, strain PPH21, active compounds read low 0.981 | [7] 0.951 | [8] 0.994 | [9] 1.01 | S. cerevisiae deletion strains, locus YDR150W, strain NUM1, active compounds read low 0.974 | [10] 0.941 | [11] 1.02 | [12] 0.992 | [13] 0.974 | S. cerevisiae deletion strains, locus YEL061C, strain CIN8, active compounds read low 0.988 | [14] 0.987 | [15] 1 | [16] 0.997 | [17] 0.976 | [18] 1.01 | [19] 0.978 | [20] 0.967 | [21] 0.957 | S. cerevisiae deletion strains, locus YGR229C, strain SMI1, active compounds read low 0.997 | [22] 1.08 | [23] 1 | [24] 0.99 | [25] 0.988 | [26] 0.987 | [27] 0.982 | [28] 0.971 | [29] 1.02 | [30] 0.983 | [31] 0.979 | [32] 0.985 | [33] 0.993 | [34] 0.98 | [35] 0.959 | [36] 1.03 | S. cerevisiae deletion strains, locus YJR075W, strain HOC1, active compounds read low 0.926 | [37] 0.995 | [38] 0.99 | [39] 0.97 | [40] 0.97 | S. cerevisiae deletion strains, locus YKL190W, strain CNB1, active compounds read low 0.978 | [41] 1 | [42] 0.959 | [43] 0.973 | [44] 0.978 | S. cerevisiae deletion strains, locus YLR262C, strain YPT6, active compounds read low 0.951 | [45] 0.953 | S. cerevisiae deletion strains, locus YLR330W, strain CHS5, active compounds read low 0.998 | S. cerevisiae deletion strains, locus YLR342W, strain FKS1 (second series), active compounds read low 1.05 | [46] 0.993 | [47] 0.955 | [48] 0.988 | [49] 1 | [50] 0.993 | [51] 0.989 | [52] 0.948 | S. cerevisiae deletion strains, locus YMR263W, strain SAP30, active compounds read low 0.96 | [53] 1.1 | [54] 0.959 | S. cerevisiae deletion strains, locus YNL128W, strain TEP1, active compounds read low 0.945 | S. cerevisiae deletion strains, locus YNL153C, strain GIM3, active compounds read low 0.947 | [55] 0.979 | [56] 0.97 | [57] 0.987 | [58] 0.978 | [59] 0.998 | S. cerevisiae deletion strains, locus YNL322C, strain KRE1, active compounds read low 0.982 | [60] 0.991 | S. cerevisiae deletion strains, locus YOL006C, strain TOP1, active compounds read low 0.936 | [61] 0.876 | [62] 0.991 | [63] 0.964 | [64] 0.994 | [65] 0.994 | [66] 0.993 | [67] 1.03 | [68] 0.975 | S. cerevisiae deletion strains, locus YPL055C, strain LGE1, active compounds read low 0.935 | [69] 0.99 | [70] 0.995 | [71] 0.968 | [72] 0.984 | [73] 0.979 | [74] 0.934 | S. cerevisiae strains, strain wild type, active compounds read low 0.987

COc1cc(OC)c2c(c1)OC(c1ccc(OC)c(OC)c1)C(O)C2 (stereo not given)
inactive: [1] 1.04 | [2] 1.01 | [3] 1.03 | [4] 1.08 | [5] 1.11 | [6] 1.02 | [7] 1.03 | [8] 1.02 | [9] 0.991 | [10] 1.04 | [11] 1.03 | [12] 1 | [13] 1.03 | [14] 1.01 | [15] 0.999 | [16] 1 | [17] 1.03 | [18] 1.02 | [19] 1.06 | [20] 1.04 | [21] 1.05 | [22] 1.05 | [23] 1.02 | [24] 1.02 | [25] 1.01 | [26] 1.02 | [27] 1.04 | [28] 1.02 | [29] 1.16 | [30] 1.02 | [31] 1.02 | [32] 1.07 | [33] 1.01 | [34] 1.01 | [35] 1.05 | [36] 1.06 | [37] 1.04 | [38] 0.998 | [39] 1.01 | [40] 1.01 | [41] 1.03 | [42] 1.17 | [43] 1.03 | [44] 1.01 | [45] 1.01 | [46] 1.05 | [47] 1.04 | [48] 1.01 | [49] 1.02 | [50] 1 | [51] 1.02 | [52] 1.02 | [53] 1.22 | [54] 1.01 | [55] 1.05 | [56] 1.05 | [57] 1.01 | [58] 1.03 | [59] 1.01 | [60] 1.05 | [61] 1.04 | [62] 1.03 | [63] 1.01 | [64] 1.02 | [65] 1.02 | [66] 1.01 | [67] 1.02 | [68] 1.03 | [69] 1.02 | [70] 1.01 | [71] 1.02 | [72] 1.02 | [73] 1.04 | [74] 1.03
